Drawing on PubChem BioAssay, this text covers inhibition for 13 compounds.

This is one part of the list. Activity calls are given as the source filed them.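 The calls were made as follows: active = mean inhibition over three repeats above about 26% taken from the earlier screen (limit read from the data); inactive = the rest.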

The nature of this assay: inhibitors of full-length beta-lactamase reporter, confirmation, artefact control for TLR4-MyD88 binding inhibitor project, cell-based, HeLa, full-length BLA, CCF4 FRET ratio (AID 1237).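 Also: HeLa cells stably expressing beta-lactamase reporter as counterscreen for TLR4-MyD88 inhibitors; 0% = DMSO and 100% = clavulanic acid full inhibition.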 To be noted: at 8.4 µM, stronger effect = higher value.
Broadly, the inhibition is the drop in the measured response relative to a control, in per cent. For the compound `O=C(c1ccc(Cl)cc1)c1cnc(Nc2ccccc2)s1`, the inhibition is 29.5% (active).

Consider `C[n+]1ccc(/C=C/c2c[nH]c3ccccc23)cc1`, for which the inhibition was 42.1% (active).

As to `O=C(/C=C/c1ccc(N2CCOCC2)cc1)c1ccccc1`, the inhibition was 45.8% (active).

Take `O=C1c2cccc3c([N+](=O)[O-])ccc(c23)C(=O)N1CC1CCCO1` (stereo not drawn): the inhibition is 108% (active).

In the case of `CCc1ccc2c(c1)C1(NN=C(c3ccccc3)S1)C(=O)N2` (stereo not drawn), the inhibition is 19.7% (inactive).

As for `CCN(CC)c1ccc2oc(=O)c(C)nc2c1`, the inhibition was 4.01% (inactive).

With `O=C(Nc1ccccc1Cl)/C(Cl)=C(\Cl)S(=O)c1ccccc1` (stereo not drawn), the inhibition is 14.5% (inactive).

Regarding `COc1ccccc1N1N=C(c2cccs2)CC1c1ccccc1` (stereo not drawn), the inhibition was 70% (active).

With `Cc1nc(Cl)c2oc3ccccc3c2n1`, the inhibition is 20.8% (inactive).

Regarding `O=C1NC(=O)C2C1C(c1ccc([N+](=O)[O-])cc1)=NN2Cc1ccccc1` (stereo not drawn), the inhibition was 42.9% (active).

As to `Cc1cccc(COc2ccccc2/C=N/Nc2ccc([N+](=O)[O-])cc2)c1`, the inhibition was 36.9% (active).

As to `COC(=O)Cc1cc(=O)n(-c2nc3ccccc3s2)[nH]1`, the inhibition was 4.99% (inactive).

On to `CCCCCCCCn1c2c(c(=N)c3c1CCC3)CCCC2`, for which the inhibition is 27.8% (active).
